Akt phos inh = inhibitors of Akt phosphorylation. Neuro2A IGF-stimulated pAkt S473 HTRF, 20 min; active compounds read low. activity change, % for hits at 50 µM. 360,000 compounds, 0.32% hits. AID 651550; in the data active means activity change below about -80%; inconclusive means mostly about -51% to -80%; further: on the % scale 0 is the no-effect control and ±100 the full control effect
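Neuro2A cells in DMEM with 0.5% FBS, overnight at 37 deg C, given compound at single 50 µM final, then IGF (6 nM final) for 20 min at 37 deg C. Lysed; phospho-Akt Ser473 by HTRF after 24 h, 665/615 ratio.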
gsp ag = agonists of gsp mutant (McCune-Albright syndrome) | gsp mutant cells, cAMP HTRF, 30 min | Potency, µM (doses to about 76.9 µM), for the others: at the highest dose activation (cAMP increase), hits mostly activators | 340,000 compounds, 0.13% hits | AID 624287; active means well fitted activation curve with a large enough effect; inconclusive means small, poorly fitted or top-dose-only effect, or another doubt; inactive means no such curve, though single readings can be large or run the other way; cell line not stated here;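 further: phosphodiesterase inhibitor Ro 20-1724 added with compounds to block cAMP breakdown; potency means the concentration at half of the fitted maximal effect; nearly all actives have a fitted effect of over 60% in size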
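Cells stably selected in G418 were plated at 2000/well, grown 16-24 hr, then given compounds in DMSO with the PDE inhibitor […] (300 uM solution added) for 30 min at 37C; cAMP was read by HTRF.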
gsp antagonist = antagonizes gsp, the McCune-Albright syndrome mutation; gsp-mutant cells, cAMP HTRF, 30 min; Potency, µM (highest dose often 76.9 µM), for the others: at the top dose activity change, negative = inhibition, hits mostly inhibitors; 340,000 compounds, 0.4% hits; calls by dose curve; cell line not stated here;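 further: intracellular cAMP measured with PDE inhibitor Ro 20-1724 present during compound exposure; potency means the concentration at half of the fitted maximal effect; on the % scale 0 is the no-effect control and ±100 the full control effect; nearly all actives have a fitted effect of over 65% in size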
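Cells in G418 medium, seeded 16-24 h, 37C; buffer exchange to DPBS + 1 mM CaCl2, 0.5 mM MgCl2, 0.05% BSA; cpds in DMSO + […] (300 uM stock), 30 min 37C; HTRF cAMP detection.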
RXFP1 antagonist = RXFP1 (human) relaxin receptor antagonism. activity change, negative = inhibition, % at 57.5 µM. Q9HBX9. HEK293-RXFP1, relaxin-stimulated cAMP HTRF, 30 min; active compounds read low. 350,000 compounds, 0.59% hits. AID 1259400;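 active means activity change of -60% or lower, but not beyond a set lower limit; inconclusive means change between -60% and -40%, or beyond the set limit; inactive means change above -40%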; further: on the % scale 0 is the no-effect control and ±100 the full control effect
Target sequence (Q9HBX9 whole entry, looked up): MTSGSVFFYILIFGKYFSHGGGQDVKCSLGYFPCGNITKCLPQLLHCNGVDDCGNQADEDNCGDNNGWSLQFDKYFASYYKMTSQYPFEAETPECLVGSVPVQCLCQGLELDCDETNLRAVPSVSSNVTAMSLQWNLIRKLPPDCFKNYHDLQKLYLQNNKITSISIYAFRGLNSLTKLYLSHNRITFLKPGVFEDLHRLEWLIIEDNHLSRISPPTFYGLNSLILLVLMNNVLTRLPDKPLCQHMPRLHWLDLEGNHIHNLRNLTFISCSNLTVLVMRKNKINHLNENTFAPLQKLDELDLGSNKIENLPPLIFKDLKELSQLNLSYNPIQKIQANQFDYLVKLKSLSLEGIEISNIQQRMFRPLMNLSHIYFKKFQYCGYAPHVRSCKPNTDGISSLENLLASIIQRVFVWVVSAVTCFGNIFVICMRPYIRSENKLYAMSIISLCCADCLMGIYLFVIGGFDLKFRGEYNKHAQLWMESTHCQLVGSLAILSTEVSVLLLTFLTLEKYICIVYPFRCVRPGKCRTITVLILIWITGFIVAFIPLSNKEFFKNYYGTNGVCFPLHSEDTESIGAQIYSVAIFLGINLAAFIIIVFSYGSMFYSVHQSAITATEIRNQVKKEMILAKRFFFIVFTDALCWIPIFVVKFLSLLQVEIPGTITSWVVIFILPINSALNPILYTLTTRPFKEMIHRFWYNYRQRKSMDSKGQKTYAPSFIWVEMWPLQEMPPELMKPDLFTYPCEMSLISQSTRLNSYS
RXFP1 ag = agonists of human relaxin receptor RXFP1; Q9HBX9; HEK293T-RXFP1 cAMP TR-FRET, 30 min; response scale: percent of porcine relaxin response, buffer zero; Potency, µM (top dose mostly 57.5 µM), for the others: at the top dose activation, actives largely listed as activators; 370,000 compounds, 0.3% hits; active means well fitted activation curve with a large enough effect; inconclusive means small, poorly fitted or top-dose-only effect; further: potency means the concentration at half of the fitted maximal effect; on the % scale 0 is the no-effect control and ±100 the full control effect; nearly all actives have a fitted effect of over 60% in size
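HEK293 cells stably expressing RXFP1, treated 30 min at 37C with compounds plus PDE4 inhibitor Ro 20174; cAMP measured by HTRF TR-FRET. Normalized to buffer and 29 nM porcine relaxin; EC50 by Hill fit.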
* hit, by the source's call; i = inactive; ? = inconclusive; / = no result given; ! = not active in a repeat; [ ] = dose if it differs, or a comment. Hits are enriched below; roughly 1.2% of the tested compounds scored in any of these assays.

SMILES | Akt phos inh | gsp ag | gsp antagonist | RXFP1 antagonist | RXFP1 ag
O=C(Nc1onc2c1CCCC2)c1ccccc1 | / | / | / | -3.7 | 1.9%
CCc1nn(CCCC(=O)N2CCN(c3cc(Cl)ccc3C)CC2)c(=O)c2cc3occc3n12 | / | / | / | / | -0.9%
Cc1ccc(Cl)cc1NC(=O)Cn1cc(S(=O)(=O)Cc2ccccc2Cl)c2ccccc21 | / | / | / | -26.4 | 1.3%
O=C(Cn1cc(SCc2ccc(Cl)cc2)c2ccccc21)N1CCCC1 | / | / | / | ? | -1.7%
O=C(CN1C(=O)CCC1=O)Nc1nc(-c2ccc(Oc3ccccc3)cc2)cs1 | i | 1.4% | -23.3% | -69.6* | -0.1%
O=C(c1ccco1)N1CCCC(N2CCN(c3ccccc3F)CC2)C1 (configuration not stated) | i | 5.8%[15.4 µM] | -4.3% | 0.8 | -2.0%
CC(=O)Oc1ccc2c(c1)CC[C@@H]1[C@@H]2CC[C@]2(C)[C@@H](O)CC[C@@H]12 | / | / | / | -21.7 | /
CCCC(c1nnnn1CCOC)N(Cc1cc2cc(C)c(C)cc2[nH]c1=O)CC1CCCO1 (configuration not stated) | i | 4.3% | -3.3% | 6.2 | 5.0%
Cc1ccc(S(=O)(=O)NCC(=O)NCc2cc(=O)n(C)c(=O)n2C)cc1C | / | 8.1% | 6.1% | -100.0* | 5.9%
Cc1cc(C)c2sc(N(CCCN(C)C)C(=O)COc3ccc(Cl)cc3)nc2c1 | i | 17.7%[15.4 µM] | 9.0% | -71.7* | -0.1%
Cc1ccc(C(C)C)c(Oc2nnnn2-c2ccccc2)c1 | i | 3.6% | ? | -11.0 | 0.4%
Cc1ccc(NC(=O)CN2C(=O)CCc3cc(S(=O)(=O)N4CCOCC4)ccc32)cc1N(C)C | / | / | / | / | 3.3%
CCC(=O)N1CCN(c2nc(CC)nc3sc4c(c23)CCCC4)CC1 | i | 25.0%[15.4 µM] | 20µM* | 3.4 | 4.0%
O=C(c1ccc(-c2ccc([N+](=O)[O-])cc2)o1)N1CCCC(C(F)(F)F)C1 (configuration not stated) | i | 5.7%[15.4 µM] | -15.3% | -13.2 | 4.7%
COc1ccccc1NC(=O)CSc1nc2ccccc2c(=O)n1C | i | -23.8% | 35.5µM* | -22.0 | -1.5%
Clc1ccc(-c2nnc(CSc3nnc(-c4cccs4)n3Cc3ccccc3)o2)cc1 | i | 10.5% | 25.1µM* | 17.3 | 2.0%
CCc1nonc1NC(=O)c1oc2ccc(Br)cc2c1C | i | -22.0% | 10.3% | -14.0 | 25.1µM*!
CC(=O)C1=C(c2ccc(Cl)c(Cl)c2)N(C(C)=O)n2c(C)nnc2S1 | / | / | / | -84.4* | 5.1%
O=C(Cn1cc2c(n1)CCCC2)Nc1cc(C(F)(F)F)ccc1Cl | / | / | / | -5.7 | -2.4%
CCOC(=O)C1=C(c2ccccc2)NC(=O)NC1c1cc(Br)c(O)c(OC)c1 (configuration not stated) | i | 26.7% | 2.0% | -2.8 | -0.4%
Cc1ccc(S(=O)(=O)Nc2ccccc2/C=N/c2nc3ccccc3n2C(C)C)cc1 | i | -3.1%[15.4 µM] | -17.2% | -63.7* | 0.4%
COc1ccc(-c2nnc(SCC(=O)N(C)C3CCCCC3)o2)cc1OC | / | / | / | / | 3.6%
COc1ccc(CCNC(=O)C(=O)NCC(c2ccco2)S(=O)(=O)c2ccc(F)cc2)cc1 (configuration not stated) | / | / | / | -8.1 | 2.6%
CCCC(=O)OCCNc1cc(Sc2nccn2C)c2nonc2c1[N+](=O)[O-] | i | -9.9% | -19.3% | -80.8* | 10.5%
CCOC(=O)c1cnc2ccc(OCC)cc2c1NCc1ccccc1OC | i | 0.5%[15.4 µM] | 31.6µM* | -35.1 | -1.5%
SMILES | Akt phos inh | gsp ag | gsp antagonist | RXFP1 antagonist | RXFP1 ag
CCc1ccccc1-n1c(SCC(=O)Nc2ccc(C)cc2)nc2n[nH]c(C)c2c1=N | / | / | / | -86.9* | 7.0%
COc1ccc(N/N=C(/Oc2ccc([N+](=O)[O-])cc2)C(C)=O)cc1 | -113.5%* | 10.2% | -16.4% | 3.7 | 0.7%
COCc1nnc(NC(=O)c2ccco2)s1 | i | -6.1% | 7.6% | -2.6 | -0.7%
O=C1OC(/C(=C\Nc2cc(Cl)ccc2O)[N+](=O)[O-])c2ccccc21 (configuration not stated) | i | 19.3%[15.4 µM] | -23.6% | -82.1* | -0.2%
COc1ccccc1CNC(=O)c1ccc(N2Cc3cccc(OC)c3Oc3ncccc32)s1 | / | / | / | -2.2 | 17.3%
Cc1ccc(NC(=O)CCc2nnc3ccc(N4CCN(C)CC4)nn23)cc1F | / | ? | 5.9% | 11.8 | 25.1µM*

Compound activity from PubChem.
